Test results: PubChem BioAssay
Activity calls are given as the source filed them. Unless noted, how the calls were made is not given here.

Key:
[1] = A549 cell viability effects, profiling panel, calcein-AM fluorescence, 48 h, basal (AID 1162); conditions: higher = more signal; further: test concentration not given here
[2] = adipocyte viability effects, profiling panel, cell-based, 3T3-L1 adipocytes, calcein-AM fluorescence, 48 h, basal (AID 1163); conditions: 3T3-L1 adipocytes viability, higher = more signal; further: test concentration not given here
[3] = HepG2 cell viability effects, profiling panel, calcein-AM fluorescence, 48 h, basal (AID 1164); conditions: higher = more signal; further: test concentration not given here
[4] = MM1S cell viability effects, profiling panel, calcein-AM fluorescence, 48 h, basal (AID 1165); conditions: higher = more signal;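 further: viability of MM1S multiple myeloma cells under basal unstimulated conditions; test concentration not given here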
[5] = basal RPMI8226 viability, no added stimulus, profiling panel, cell-based, calcein-AM fluorescence, 48 h, PK04 Diversity Set (AID 1166); conditions: RPMI8226 myeloma viability, higher = more signal;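 further: cells grown under basal conditions without added stimulus; test concentration not given here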
[6] = basal HepG2 mitochondrial membrane potential changes, profiling panel, cell-based, JC-1 fluorescence, 24 h, 100 nL compound (AID 1167); conditions: higher = more signal; further: test concentration not given here
[7] = basal 3T3-L1 adipocyte mitochondrial potential changes, profiling panel, cell-based, JC-1 fluorescence, 3T3-L1 adipocytes, 24 h, 100 nL compound (AID 1168); conditions: JC-1 mitochondrial fluorescence, higher = more signal, called active from +8 up or from −8 down; further: test concentration not given here
[8] = basal RPMI8226 mitochondrial membrane potential changes, profiling panel, cell-based, JC-1 fluorescence, 24 h, 100 nL compound (AID 1169); conditions: RPMI8226 myeloma, JC-1 mitochondrial potential fluorescence, higher = more signal; further: test concentration not given here
[9] = basal MM1S mitochondrial membrane potential changes, profiling panel, cell-based, JC-1 fluorescence, 24 h, 100 nL compound (AID 1170); conditions: higher = more signal; further: test concentration not given here
[10] = A549 lung cancer cell viability effects, profiling panel, resazurin fluorescence, 24 h, PK04 Diversity Set (AID 1171); conditions: higher = more signal, called active from +8 up or from −8 down; further: test concentration not given here
[11] = HepG2 liver cancer cell viability effects, profiling panel, resazurin fluorescence, 24 h, PK04 Diversity Set (AID 1172); conditions: higher = more signal; further: test concentration not given here
[12] = basal S. cerevisiae growth modulation, no modifier, primary screen, OD600, strain BY4716, 24 h, basal condition (AID 1173); conditions: OD600, 24 h, higher = more signal, called active from +8 up or from −8 down
[13] = MM1S myeloma cell viability, profiling panel, resazurin fluorescence, basal, 24 h, PK04 Diversity Set (AID 1174); conditions: higher = more signal, called active from +8 up or from −8 down;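 further: MM1S multiple myeloma cell line; test concentration not given here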
[14] = target: Dihydroorotate dehydrogenase (quinone), mitochondrial (Plasmodium falciparum (isolate 3D7)) (UniProt Q08210); experiment: PfDHODH enzyme inhibitors, primary screen, biochemical, C-terminal His tag, absorbance 600 nm (AID 1175); conditions: DCIP absorbance 600 nm, higher = more signal, called active from +8 up or from −8 down;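 further: recombinant parasite enzyme with a five histidine tag at its C terminus; test concentration not given here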
Dihydroorotate dehydrogenase (quinone), mitochondrial (Plasmodium falciparum (isolate 3D7)), sequence (Q08210 whole entry, looked up): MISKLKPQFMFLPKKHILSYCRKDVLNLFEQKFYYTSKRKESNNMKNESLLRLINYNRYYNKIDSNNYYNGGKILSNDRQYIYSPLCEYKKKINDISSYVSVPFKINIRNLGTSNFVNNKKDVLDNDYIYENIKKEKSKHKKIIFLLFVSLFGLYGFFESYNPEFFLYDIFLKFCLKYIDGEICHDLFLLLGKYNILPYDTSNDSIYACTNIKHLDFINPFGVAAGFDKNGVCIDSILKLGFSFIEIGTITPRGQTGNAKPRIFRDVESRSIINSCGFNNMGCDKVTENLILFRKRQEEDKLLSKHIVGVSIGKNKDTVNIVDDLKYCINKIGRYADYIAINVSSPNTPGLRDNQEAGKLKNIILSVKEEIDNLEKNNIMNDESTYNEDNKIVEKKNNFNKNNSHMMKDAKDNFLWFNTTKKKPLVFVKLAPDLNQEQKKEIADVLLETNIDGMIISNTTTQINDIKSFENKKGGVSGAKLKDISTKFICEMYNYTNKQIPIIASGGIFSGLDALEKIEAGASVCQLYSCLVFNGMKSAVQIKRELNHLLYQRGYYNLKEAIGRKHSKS

[15] = P. aeruginosa biofilm formation inhibitors, primary screen, strain PAO1, LB-PBS medium, absorbance 600 nm (AID 1176); further: test concentration not given here; conditions: P. aeruginosa PAO1 growth/biofilm, A600, 12 h; higher = more signal
[16] = S. cerevisiae RM11-1a growth modifiers, primary screen, strain RM11-1a, OD600, basal, 24 h (AID 1177); conditions: OD600, 24 h, higher = more signal, called active from +8 up or from −8 down;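 further: cultures grown under basal conditions with no added stressor; test concentration not given here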
[17] = E. coli acrAB mutant growth effects, primary screen, E. coli filamentation inducers, strain DRC39, OD650, 24 h (AID 1178); conditions: higher = more signal, called active from +8 up or from −8 down;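 further: growth measured as culture turbidity by optical density at 650 nm; test concentration not given here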
[18] = E. coli acrAB mutant growth effects, primary screen, E. coli filamentation inducers, strain DRC39, OD650, 48 h (AID 1179);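 further: screen aims at cell division blockers that make cells filament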; conditions: E. coli DRC39 delta-acrAB growth, higher = more signal, called active from +8 up or from −8 down
[19] = RPMI8226 myeloma cell viability, profiling panel, resazurin fluorescence, basal, 24 h, PK04 Diversity Set (AID 1180); conditions: higher = more signal;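 further: RPMI8826 multiple myeloma cell line at 5000 cells per well; test concentration not given here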
[20] = target: E3 ubiquitin-protein ligase XIAP (Homo sapiens) (UniProt P98170); experiment: XIAP binders, primary screen, biophysical, small-molecule microarray, fluorescence 635 nm (AID 1181); conditions: small-molecule microarray binding, higher = more signal;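 further: score merges 667 nm emission and signal to noise over triplicate slides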
E3 ubiquitin-protein ligase XIAP (Homo sapiens), sequence (P98170 whole entry, looked up): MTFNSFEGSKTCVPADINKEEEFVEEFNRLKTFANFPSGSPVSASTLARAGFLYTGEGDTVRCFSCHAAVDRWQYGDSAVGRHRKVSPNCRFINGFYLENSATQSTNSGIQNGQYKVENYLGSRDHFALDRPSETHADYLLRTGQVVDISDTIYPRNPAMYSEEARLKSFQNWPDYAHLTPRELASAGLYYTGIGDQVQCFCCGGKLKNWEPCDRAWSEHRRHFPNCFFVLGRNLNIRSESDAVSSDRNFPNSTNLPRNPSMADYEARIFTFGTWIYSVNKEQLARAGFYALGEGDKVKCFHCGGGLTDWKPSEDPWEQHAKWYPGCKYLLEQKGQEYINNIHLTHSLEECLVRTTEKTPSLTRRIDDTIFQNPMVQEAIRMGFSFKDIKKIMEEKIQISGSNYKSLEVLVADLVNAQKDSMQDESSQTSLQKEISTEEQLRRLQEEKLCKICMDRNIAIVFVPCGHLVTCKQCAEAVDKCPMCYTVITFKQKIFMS

SMILES | z-score [1] | z-score [2] | z-score [3] | z-score [4] | z-score [5] | z-score [6] | z-score [7] | z-score [8] | z-score [9] | z-score [10] | z-score [11] | z-score [12] | z-score [13] | composite z-score [14] | z-score [15] | z-score [16] | z-score [17] | z-score [18] | z-score [19] | composite z-score [20]
Cc1ccc(S(=O)(=O)N2[C@@H](c3ccccc3)C(C(=O)O)=CC[C@H]2c2ccccc2)cc1 | -0.0225 | -0.426 | -0.335 | -0.107 | -1.25 | -0.923 | -0.17 (inactive) | 0.621 | 0.675 | -1.08 (inactive) | -1.18 | 0.131 (inactive) | -2.14 (inactive) | 1.03 (inactive) | -0.0727 (inactive) | 0.256 (inactive) | -0.992 (inactive) | -1.25 (inactive) | -1.8 | 0.261
C[C@@H]1NC(=O)[C@H](Cc2ccccc2)NC(=O)[C@@]23C(=O)N[C@@H](Cc4ccccc4)C2[C@H](C)[C@@]2(C)O[C@H]2C3/C=C/C/C=C\CNC1=O (stereo not given in full) | -0.0598 | 0.523 | -0.706 | 0.0254 | -1.65 | -0.971 | -0.206 (inactive) | 0.814 | 0.546 | -0.207 (inactive) | -0.51 | -0.256 (inactive) | -0.0224 (inactive) | 0.398 (inactive) | 0.236 (inactive) | 0.657 (inactive) | -0.593 (inactive) | -0.514 (inactive) | -0.0497 | -0.119
CCOC(=O)C1=CCC(c2cccc3ccccc23)N(S(=O)(=O)c2ccc(C)cc2)C1 (stereo not given) | -0.989 | -1 | -0.106 | -0.0257 | 0.291 | 1.98 | -0.759 (inactive) | -0.498 | -1.64 | -0.658 (inactive) | -0.739 | 0.66 (inactive) | -1.56 (inactive) | -0.384 (inactive) | 0.518 (inactive) | -0.225 (inactive) | -0.601 (inactive) | 0.0759 (inactive) | -3.43 | 0.397
O=C(NCc1ccccc1)[C@@]1(Cc2ccccc2)COC(c2ccc(OCCCO)cc2)=N1 | -1.65 | -2.05 | -2.78 | -3.58 | -3.06 | -2.97 | 0.558 (inactive) | -1.06 | -2.9 | -2.77 (inactive) | -2.41 | 0.0178 (inactive) | -6.53 (inactive) | 1.1 (inactive) | 0.162 (inactive) | 3.65 (inactive) | 0.11 (inactive) | -0.762 (inactive) | -5.69 | -0.217
COCCOC(=O)N1C(=O)[C@@]2(c3cc(C#CCNC(N)=O)ccc31)[C@H](C(=O)N1CCCCCCC1)[C@H]1C(=O)O[C@H](c3ccccc3)[C@H](c3ccccc3)N1[C@@H]2c1ccccc1OCCO | 1.01 | -0.177 | 1.04 | 1.38 | 0.767 | -1.3 | 0.315 (inactive) | -0.587 | -1.57 | -0.307 (inactive) | 0.0533 | 1.41 (inactive) | 0.188 (inactive) | 0.641 (inactive) | 2.08 (inactive) | 2.43 (inactive) | 0.532 (inactive) | 0.614 (inactive) | 0.368 | 0.291
O=C1C2C=CC(C(O)c3ccccc3)N(n3cnnc3)C2C(=O)N1Cc1ccccc1 (stereo not given) | 0.668 | -0.0533 | 0.765 | 0.2 | -1.68 | 0.323 | 0.129 (inactive) | -0.605 | 0.474 | -1.05 (inactive) | -0.362 | -0.0402 (inactive) | -0.468 (inactive) | -1.03 (inactive) | 1.87 (inactive) | -1.08 (inactive) | -0.456 (inactive) | -1.03 (inactive) | -0.974 | 0.23
CC(C)[Si](OCC[C@H]1O[C@]2(C(=O)N(Cc3ccccc3)c3ccccc32)[C@@H](C)[C@@H]1[Si](C)(C)O)(C(C)C)C(C)C | -0.287 | 1.13 | 0.35 | -0.64 | -1.31 | 0.444 | 0.578 (inactive) | -0.82 | -1.51 | -1.46 (inactive) | -0.563 | -0.113 (inactive) | 0.115 (inactive) | 0.766 (inactive) | -0.66 (inactive) | 1.11 (inactive) | -0.297 (inactive) | -0.837 (inactive) | 0.261 | -0.142
NC(=O)[C@H]1[C@@H]2C(=O)O[C@@H](c3ccccc3)[C@@H](c3ccccc3)N2[C@@H](c2ccc(O)cc2)[C@]12C(=O)Nc1ccc(C#CCCO)cc12 | -0.191 | -0.0912 | 0.0926 | -0.664 | 0.0381 | -1.59 | -0.699 (inactive) | -0.583 | 0.196 | -0.0774 (inactive) | -0.744 | -0.383 (inactive) | -0.354 (inactive) | -0.25 (inactive) | -0.0604 (inactive) | -1.03 (inactive) | -0.847 (inactive) | -1.18 (inactive) | -0.616 | 0.135
COC(=O)[C@@]1(Cc2ccccc2)[C@H]2c3cc(C(=O)N4CCCC4)n(CCN4CNCC4=O)c3C[C@H]2CN1C(=O)c1ccccc1 | -0.626 | 0.337 | -0.509 | 0.312 | 0.261 | -0.314 | 0.251 (inactive) | -0.185 | -0.777 | 0.0269 (inactive) | 0.276 | 0.864 (inactive) | 0.327 (inactive) | -0.482 (inactive) | -0.167 (inactive) | -0.189 (inactive) | 0.499 (inactive) | -0.321 (inactive) | 0.742 | 0.414
